Data on 38 molecules can be found in PubChem BioAssay (EPA / NIEHS).

SMILES strings stand for the structures. Several values for one entry are separate records, joined by “and”; a condition that tells them apart may be missing. Equal values may be shown once. Where a structure was tested more than once in an assay, its records may differ in their call. Activity calls are given as the source filed them. How the source made its calls: active means hit-call score of the fitted dose curve at least 0.9, where 1 is the maximum; inactive means score below 0.9.

The experiment is described as follows: ATG_SREBP_CIS: Attagene CIS-FACTORIAL HepG2 Assay for human Sterol Regulatory Element Binding (SREBP) (AID 2282962). Particulars: HepG2 Attagene cis-factorial SREBP reporter, mRNA; actives raise or lower the signal. As for the experimental part:
ATG_CIS is a cell-based, multiplexed-readout assay that uses HepG2, a human liver cell line, with measurements taken at 24 hours after chemical dosing in a 24-well plate.ATG_SREBP_CIS is one of 52 assay component(s) measured or calculated from the ATG_CIS assay. It is designed to make measurements of mRNA induction, a form of inducible reporter, as detected with fluorescence intensity signals by Reverse transcription polymerase chain reaction (RT-PCR) and Capillary electrophoresis technology.Data from the assay component ATG_SREBP_CIS was analyzed into 1 assay endpoint. This assay endpoint, ATG_SREBP_CIS, was analyzed with bidirectional fitting relative to DMSO as the negative control and baseline of activity. Using a type of inducible reporter, measures of mRNA for gain or loss-of-signal activity can be used to understand the reporter gene at the transcription factor-level as they relate to the gene SREBF1. Furthermore, this assay endpoint can be referred to as a primary readout, because this assay has produced multiple assay endpoints where this one serves a reporter gene function. To generalize the intended target to other relatable targets, this assay endpoint is annotated to the dna binding intended target family, where the subfamily is basic helix-loop-helix leucine zipper.
Human liver HepG2 cells are transiently transfected with multiple reporter transcription units (MRTUs) in 6-well plates using FuGene 6 reagent (Roche; 3 ml FuGene/1 mg DNA). The MRTU constructs are regulated by a cis-regulating element (promoter). […] A major difference between the CIS and TRANS system is that in CIS activities of endogenous TFs are measured, whereas the TRANS assay evaluates changes in activities of exogenous, chimeric NR-Gal4 proteins. […] At the end of 24 hour incubation, total RNA was isolated using TriZol reagent (Invitrogen). The isolated RNA is then reverse-transcribed using oligo(dT) primer and Mo-MLV reverse transcriptase (Invitrogen) with DNAse I (Ambion) treatment for 30 min. The one-tenth of the produced cDNA was amplified by PCR using Taq DNA polymerase (Invitrogen) and two reporter sequence-specific primers. The PCR products were fluorescently labeled by primer extension with 6-arboxyfluorescein (6-FAM) 5'-labeled reporter sequence-specific primer (2 min at 95 C, 20 s at 68 C and 10 min at 72 C) and these products were digested with 5U of HpaI (New England Biolabs) for 2h at 37 C. The fragments were purified using Qiaquick PCR columns (Qiagen), analyzed on an ABI 3130xL genetic analyzer (Applied Biosystems) with peak positions identified by using a set of X-rhodamine (ROX)-labeled MapMarker1000 molecular weight standards (BioVentures). The raw capillary electrophoresis data was processed using Attagraph software (Attagene).
As to `CCCC[C@H]1CN(CC2CCOCC2)C(=O)OC12CCN(C1(C)CCN(C(=O)c3c(C)ncnc3C)CC1)CC2`, the result was inactive.
Still for that read-out and setting: as for `CC(COCC(C)OC(=O)c1ccccc1)OC(=O)c1ccccc1` (stereo not given), the entry is “inactive”.
On to `CC(=O)CC(c1ccccc1)c1c(O)c2ccccc2oc1=O` (stereo not given), for which the molecule was called inactive.
On to `CCc1nc(N)nc(N)c1-c1ccc(Cl)cc1`, for which the molecule was classed as inactive.
With `CS(=O)(=O)c1ccc([C@@H](C[C@H]2CCC(=O)C2)C(=O)Nc2cnccn2)cc1Cl`, the call was inactive.
On the same count and under the same terms, in the case of `CC(C)(C)c1ccccc1` it was “inactive”; in that of `Cn1cnc2c1c(=O)[nH]c(=O)n2C`, “inactive”; in that of `NC=O`, “inactive”.
For orientation: AC50 means the concentration giving half of the maximal activity seen. Consider `CC(=O)[C@@]1(O)CC[C@H]2[C@@H]3CCC4=CC(=O)CC[C@]4(C)[C@H]3CC[C@@]21C`, for which the molecule was classed as inactive and the AC50 was 11.1 µM (active).
Turning to `CC(=O)OC1CC(C)OC(C)O1` (stereo not given), the call was inactive.
On to `CC(=O)O[C@]1(C(C)=O)CC[C@H]2[C@@H]3C=C(Cl)C4=CC(=O)[C@@H]5C[C@@H]5[C@]4(C)[C@H]3CC[C@@]21C`, for which the molecule was called inactive; the AC50 is 29.5 µM (active) and 52.1 µM (active) and 34.3 µM (active).
For `c1ccc2occc2c1`, the call was inactive.
As to `O=C(NS(=O)(=O)/C=C/c1cccs1)c1ccc(F)cc1Br`, the molecule was classed as inactive.
On the same count and under the same terms, in the case of `Cc1ccc(-c2cc(C(F)(F)F)nn2-c2ccc(S(N)(=O)=O)cc2)cc1` it was “inactive”; in that of `CCCCc1nc2cccnc2n1Cc1ccc(-c2ccccc2-c2nnn[nH]2)cc1`, “inactive”; in that of `CN(C)CCCN(C)CCCN(C)C`, “inactive”.
On to `N[C@@H](Cc1c[nH]c2ccccc12)C(=O)O`, for which the result was inactive.
As to `Cc1cc(SC2=C(O)C[C@@](CCc3ccc(N)cc3)(C(C)C)OC2=O)c(C(C)(C)C)cc1CO`, the call was inactive.
On to `CC1(C)C(=O)NC(=O)N1CO`, for which the concentration at half-maximal activity (AC50) was 150 µM (active).
Consider `CCC(C)N(C)C(=O)c1cc2ccccc2c(-c2ccccc2Cl)n1` (stereo not given), for which the result was inactive.
On to `CC(C)OC(=O)C(C)(C)Oc1ccc(C(=O)c2ccc(Cl)cc2)cc1`, for which the result was inactive.
`O=C(N[C@@H](c1ccccc1)[C@@H]1CCCCN1)c1cccc(C(F)(F)F)c1Cl`: the concentration at half-maximal activity (AC50) was 8.09 µM (active).
For the molecule `Cc1occc(=O)c1O`, the molecule was called inactive.
On to `CCCCCCCCCCCCCCOS(=O)(=O)O`, for which the molecule was called inactive.
Same read-out and setting: in the case of `CC(N)=O` it was “inactive”; in that of `C=CCc1ccc(OC)c(OC)c1`, “inactive”.
For `CSc1ccc(Oc2ccc(S(N)(=O)=O)cc2CN(C)C)cc1C`, the AC50 was 23.4 µM (active).
Turning to `C#CC(O)C(CC)CCCC` (stereo not given), the molecule was classed as inactive.
Still for that read-out and setting: in the case of `Oc1ccccc1O` it was “inactive”; in that of `CCCCCCC(CCCCCCCCCCC(=O)OCC(COC(C)=O)OC(C)=O)OC(C)=O` (stereo not given), “inactive”; in that of `NC(=Nc1ccccc1)Nc1ccccc1`, “inactive”.
On the same count and under the same terms, as for `CC(C)c1cccc(C(C)C)c1NC(=O)NS(=O)(=O)c1cc(C(C)(C)O)co1`, the entry is “inactive”; as for `Oc1ccc(O)cc1`, “inactive”.
In the case of `CN(C)C(=O)NC1(c2ccccc2)CCN(CC[C@@]2(c3ccc(F)c(F)c3)CN(C(=O)c3ccccc3)CCO2)CC1`, the half-maximal activity concentration (AC50) was 26.8 µM (active).
`O=C1O[C@H]([C@H](O)CO)C(O)=C1O`: the molecule was classed as inactive.
On the same count and under the same terms, as for `C/C=C/c1ccc(OC)cc1`, the entry is “inactive”; as for `CC(C)COC(=O)CCCCC(=O)OCC(C)C`, “inactive”.
Turning to `O=NO`, the outcome was inactive.
